Results: ChEMBL document CHEMBL3988442, “University of Dundee, Small-Polar-MMV Screening Library” (2021)
The whole screen tested about 53,000 compounds, of which about 900 (1.7%) showed an effect of 50% or more. This is one part of a sample in which strong results are shown more often than they occur.

System: Mycobacterium tuberculosis
Assay: Cornell - Phenotypic assay to identify agents that inhibit growth of Mycobacterium tuberculosis
Format: functional
Design: scale not given: direction of the effect not stated beside the values
Settings: 10 mM as filed; unlikely as a test dose

SMILES | Percent Effect
O=C(CN1CCc2sccc2C1)Nc1ccnc2ccnn12 | 105.2%
Cc1cnc(CN(Cc2ccccc2)CC(O)c2cccs2)cn1 (stereo not given) | -16.83%
CC(C)=CCN1C[C@@H]2CN(C(=O)c3cnccc3C)C[C@]2(C(=O)O)C1 | 13.3%
Cn1nc(CNC(=O)C2CC2)cc1C1CC1 | 29.19%
COc1cccc(CC(C)NC(=O)NCc2ccn(C)c2)c1 (stereo not given) | 85.29%
NC(=O)C(NC(=O)c1ccc(NC2CC2)nc1)c1ccccc1 (stereo not given) | -20.48%
c1cc(CNc2ncc(-c3cnccn3)c(C3CC3)n2)ccn1 | -5.136%
Cl.c1ccc(CCNc2cccc(C3CCCNC3)n2)cc1 (stereo not given) | 12.44%
O=C(c1cc(-c2ccco2)cs1)N1CCOCC1 | 26.26%
CN(C)C(=O)[C@@H]1CCO[C@@H]2CCN(Cc3ccccc3)C[C@@H]21.O=C(O)C(F)(F)F | 104.8%
CN(C)C(CNC(=O)c1nc(N2CCCC2)ncc1Cl)c1ccco1 (stereo not given) | 22.7%
O=C(NC(CO)CO)c1coc(COc2cccc(F)c2)n1 | -12.31%
Cc1ccccc1C(C(=O)NCCSC(C)C)N(C)C (stereo not given) | 29.49%
CN1CCC2(CC1)C(=O)N(CC1CC1)c1ccccc12.O=C(O)C(F)(F)F | 8.295%
CCOC(=O)CNC(=O)c1scnc1C | 8.54%
CCc1c(C)sc2c1c(N)nc(=O)n2CCN1CCCCC1 | 22.93%
COCCN1C(=O)C2(CCC(C(=O)Nc3cccc(C)c3)CC2)N=C1C (stereo not given) | 23.11%
CC(NCCn1c(=O)oc2ccccc21)c1ccccn1 (stereo not given) | 11.05%
Cc1noc(C)c1CN1C[C@@H](C(=O)O)[C@H](c2ccccc2)C1 | 23.54%
COC(=O)N1CC2=CC(C)(C)COc3ccc(OC)c(c32)C1 | 31.49%

SMILES | Percent Effect
Cc1ccccc1CN1CCOC(c2nccc(CN(C)C)n2)C1 (stereo not given) | -48.65%
Cc1ccc(-c2nnc(CN3CC(n4cc(C)cn4)C3)o2)cc1 | 82.45%
CS(=O)(=O)c1cn[nH]c1C1CCCCN1C(=O)c1cncs1 (stereo not given) | -10.78%
Cn1cccc1CN(C(=O)Cc1cccs1)C1CC1 | 91.3%
Cc1cc(NC(=O)NCC(C)N2CCc3ccccc32)no1 (stereo not given) | 26.44%
COCc1nc(C2CCN(Cc3ncc[nH]3)CC2)no1 | -22.72%
Cc1ccc(-c2noc(C3CCN3C(=O)c3c(C)noc3C)n2)s1 (stereo not given) | 48.41%
CN(Cc1ccc2c(c1)OCO2)C(=O)c1ccc(C2CCCNC2)cc1 (stereo not given) | 14.52%
CCOc1ccccc1C1=CCN(C(=O)C2CCN(C)C(=O)C2)CC1 (stereo not given) | -20.28%
Clc1ccccc1-c1nc(CNC2CCc3ncnn3C2)co1 (stereo not given) | -41.84%
O=C(O)CCCN1C[C@@H](c2ccccc2F)[C@@]2(CCCCC(=O)N2)C1 | 43.05%
COCC(=O)NCc1ccc(-c2ccccc2C(=O)O)cn1 | 56.05%
CCn1cc2c(n1)C(COC)CN(Cc1ccccn1)C2 (stereo not given) | 96.31%
CCC(O)c1nc2c([nH]1)CC(C)(C)CNC2=O (stereo not given) | -22.87%
COCC(=O)N1Cc2nc3c(C)c(-c4cccs4)nn3c(O)c2C1 | 3.993%
Cc1ccoc1-c1nnc(CNCCn2cccn2)o1 | -13.89%
Cc1cc(N(C)CC2COc3ccccc3O2)nc(N)n1 (stereo not given) | 18.45%
COc1ccc(OCc2cc(C(=O)N3CCSCC3)n[nH]2)c(Cl)c1 | 54.8%
CN1CCO[C@H]2CN(C(=O)c3ccoc3)C[C@H]21.O=C(O)C(F)(F)F | 6.414%
COc1ccc(-n2cc(CCO)cn2)cc1C | 105.1%

SMILES | Percent Effect
CCNCCOc1ccc(-c2cc(N)nc3[nH]ccc23)cc1 | 21.99%
COC(=O)[C@@H](NC(=O)c1coc(COc2cccc(F)c2)n1)C(C)C | 30.38%
COc1ccccc1CN(C)C(=O)CN1CC(n2nc(C)cc2C)C1 | 65.44%
COc1ccc(CNC(=O)C(NC(=O)Cc2ccccc2)C(C)C)cn1 (stereo not given) | -38.43%
O=C(CSCCN1CCOCC1)N1CCCCCC1 | -6.957%
Cc1nn(C)cc1C(=O)N1CCC(C(=O)c2nc3ccccc3s2)CC1 | 26.37%
COc1cccc(OCC(=O)N2CCOc3ccncc32)c1 | -4.09%
C=Cc1cccc(CN(Cc2cnn(C)c2)C2CC2)c1 | 14.04%
COc1cncc(-n2nc(C)c(CC(C)=O)c2C)c1 | 14.09%
Cc1nc(C)n(CC2CCCN(c3ncnc4sccc34)C2)n1 (stereo not given) | -6.342%
Clc1ccc(C2(CNC3=NCCN3)CC2)cc1.I | -15.81%
CS(=O)(=O)NCc1ncn2c1CN(C(=O)C1CCCO1)CCC2 (stereo not given) | 5.323%
CCCc1ccc(C(C)Nc2ncnc3c2CCNC3)cc1 (stereo not given) | 32.1%
N#Cc1ccc(C(=O)N2CCC3(CC2)CC3)cc1 | -6.813%
CCN(CCn1c(=O)oc2ccccc21)CC1CCOCC1 | 48%
COc1cccc(CC2CN(C3CC(C)(C)NC(C)(C)C3)CCO2)c1 (stereo not given) | -51.86%
CCC(C)(CCO)NC(=O)c1ccon1 (stereo not given) | -22.18%
O=C1NCCCc2[nH]c(Cc3cccc(Cl)c3)nc21 | -7.355%
CC1Cc2ccccc2N1Cc1occc1C(=O)OCC(N)=O (stereo not given) | 46.11%
COc1ccc(NC(=O)NCC(C)N2CCc3ccccc32)cc1 (stereo not given) | 13.58%
